Holding throughout (assay): DAPPL (digital affinity profiling via proximity ligation, sequencing); 10 mM Tris-HCl pH 7.5, 50 mM NaCl, 1 mM DTT, 4% glycerol, room temperature, 30 min; GST-TFs on glutathione beads, 16-mer random dsDNA library, 0.1% formaldehyde crosslink after washing; high values mean tight binding
For one assay, the target named is T1, FLI1 (Homo sapiens, UniProt Q01543 1-452).
T1 sequence: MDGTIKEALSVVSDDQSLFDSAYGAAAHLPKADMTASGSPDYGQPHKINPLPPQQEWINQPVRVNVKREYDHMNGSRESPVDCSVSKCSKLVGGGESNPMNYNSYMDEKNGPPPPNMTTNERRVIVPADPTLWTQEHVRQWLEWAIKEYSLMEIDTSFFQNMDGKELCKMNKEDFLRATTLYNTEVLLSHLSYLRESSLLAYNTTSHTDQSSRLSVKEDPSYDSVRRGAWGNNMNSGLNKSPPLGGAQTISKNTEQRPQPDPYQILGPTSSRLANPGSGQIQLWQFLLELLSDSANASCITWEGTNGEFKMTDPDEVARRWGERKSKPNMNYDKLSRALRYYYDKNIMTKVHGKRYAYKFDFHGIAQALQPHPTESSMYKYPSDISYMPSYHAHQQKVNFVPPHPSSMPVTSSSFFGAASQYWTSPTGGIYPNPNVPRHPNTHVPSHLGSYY
The following applies: protein: recombinant; tags: N-terminal GST; dsDNA, one strand shown. The procedure, abridged: (§1)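 Yeast served to express human transcription factors as GST fusions, which were then captured on glutathione beads and labelled with DNA barcodes. Pooled with a tag-only sample, they were incubated with 200 nmole of a 16-mer random double-stranded DNA library for 30 min at room temperature in Tris/NaCl/DTT/glycerol buffer, washed, crosslinked with 0.1% formaldehyde, ligated by proximity, amplified by PCR and sequenced. Dividing each hexamer's read frequency for a factor by its frequency for the tag-only sample gives the binding signal.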

The target of another assay is T2, ELK1 (Homo sapiens, UniProt P19419 1-428).
T2 sequence: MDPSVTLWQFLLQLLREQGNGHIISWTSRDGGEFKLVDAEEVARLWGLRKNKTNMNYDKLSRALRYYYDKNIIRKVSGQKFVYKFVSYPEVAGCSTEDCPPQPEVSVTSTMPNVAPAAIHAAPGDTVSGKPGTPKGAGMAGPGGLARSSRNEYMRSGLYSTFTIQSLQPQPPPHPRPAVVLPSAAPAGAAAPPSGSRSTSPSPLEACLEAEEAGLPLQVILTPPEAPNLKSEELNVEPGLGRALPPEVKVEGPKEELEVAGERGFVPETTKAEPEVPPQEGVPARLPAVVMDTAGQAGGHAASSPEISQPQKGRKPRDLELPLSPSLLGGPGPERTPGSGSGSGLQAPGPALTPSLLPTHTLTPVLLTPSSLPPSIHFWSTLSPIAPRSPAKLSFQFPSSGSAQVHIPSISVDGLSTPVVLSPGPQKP
The settings on record: protein: recombinant; tags: N-terminal GST; dsDNA, one strand shown. The procedure, abridged:
as §1

The next assay concerns the target T3, GABPA (Homo sapiens, UniProt Q06546 1-454).
T3 sequence: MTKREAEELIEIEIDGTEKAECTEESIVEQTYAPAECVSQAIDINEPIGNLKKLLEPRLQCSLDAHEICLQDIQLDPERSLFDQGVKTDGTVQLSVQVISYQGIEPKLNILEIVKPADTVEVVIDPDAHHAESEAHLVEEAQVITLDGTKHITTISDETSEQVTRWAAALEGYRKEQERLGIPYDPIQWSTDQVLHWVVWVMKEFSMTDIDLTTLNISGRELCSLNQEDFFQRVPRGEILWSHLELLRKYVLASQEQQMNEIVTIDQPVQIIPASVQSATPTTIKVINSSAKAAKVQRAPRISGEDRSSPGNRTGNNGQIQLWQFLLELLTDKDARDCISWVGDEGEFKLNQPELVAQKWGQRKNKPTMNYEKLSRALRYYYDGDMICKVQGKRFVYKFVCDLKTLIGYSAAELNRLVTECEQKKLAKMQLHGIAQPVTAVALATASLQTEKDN
The settings on record: protein: recombinant; tags: N-terminal GST; dsDNA, one strand shown. The procedure, abridged:
as §1

Another assay deals with T4, ERG (Homo sapiens, UniProt P11308 1-479).
T4 sequence: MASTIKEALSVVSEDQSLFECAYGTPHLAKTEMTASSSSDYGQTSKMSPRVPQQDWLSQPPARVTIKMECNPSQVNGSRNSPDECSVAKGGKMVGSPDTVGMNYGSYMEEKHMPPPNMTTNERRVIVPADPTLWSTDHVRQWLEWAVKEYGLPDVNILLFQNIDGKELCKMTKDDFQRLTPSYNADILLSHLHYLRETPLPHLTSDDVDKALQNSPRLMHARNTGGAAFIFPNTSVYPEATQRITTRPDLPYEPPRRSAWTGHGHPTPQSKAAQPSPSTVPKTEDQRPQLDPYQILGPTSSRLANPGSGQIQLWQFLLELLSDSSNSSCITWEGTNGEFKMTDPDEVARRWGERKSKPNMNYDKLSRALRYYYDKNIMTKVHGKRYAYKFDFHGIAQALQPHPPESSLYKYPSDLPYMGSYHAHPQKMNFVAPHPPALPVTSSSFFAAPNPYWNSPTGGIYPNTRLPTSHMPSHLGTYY
The settings on record: protein: recombinant; tags: N-terminal GST; dsDNA, one strand shown. The procedure, abridged: as §1

The target of another assay is ELF1 (Homo sapiens, UniProt P32519 1-619). The settings on record: protein: recombinant; tags: N-terminal GST; dsDNA, one strand shown. The procedure, abridged: as §1
Sequence of ELF1 (P32519 whole entry): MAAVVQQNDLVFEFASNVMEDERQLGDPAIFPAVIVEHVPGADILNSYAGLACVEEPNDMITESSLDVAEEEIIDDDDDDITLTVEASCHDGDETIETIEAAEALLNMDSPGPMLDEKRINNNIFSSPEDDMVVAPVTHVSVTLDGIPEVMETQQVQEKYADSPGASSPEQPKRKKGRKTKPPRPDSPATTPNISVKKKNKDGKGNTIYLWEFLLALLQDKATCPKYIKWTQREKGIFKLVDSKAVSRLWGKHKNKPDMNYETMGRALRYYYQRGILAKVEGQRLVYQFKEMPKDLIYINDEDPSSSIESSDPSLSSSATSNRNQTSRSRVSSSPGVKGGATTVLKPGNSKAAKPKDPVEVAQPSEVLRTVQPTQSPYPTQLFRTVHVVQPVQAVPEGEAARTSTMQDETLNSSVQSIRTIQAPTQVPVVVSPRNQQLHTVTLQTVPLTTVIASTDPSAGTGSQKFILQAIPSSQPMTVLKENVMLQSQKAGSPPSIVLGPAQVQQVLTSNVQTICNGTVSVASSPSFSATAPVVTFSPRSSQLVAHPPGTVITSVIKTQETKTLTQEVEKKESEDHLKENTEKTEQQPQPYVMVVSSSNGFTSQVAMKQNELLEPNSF
In the next assay the target is T5, EHF (Homo sapiens, UniProt Q9NZC4 1-300).
T5 sequence: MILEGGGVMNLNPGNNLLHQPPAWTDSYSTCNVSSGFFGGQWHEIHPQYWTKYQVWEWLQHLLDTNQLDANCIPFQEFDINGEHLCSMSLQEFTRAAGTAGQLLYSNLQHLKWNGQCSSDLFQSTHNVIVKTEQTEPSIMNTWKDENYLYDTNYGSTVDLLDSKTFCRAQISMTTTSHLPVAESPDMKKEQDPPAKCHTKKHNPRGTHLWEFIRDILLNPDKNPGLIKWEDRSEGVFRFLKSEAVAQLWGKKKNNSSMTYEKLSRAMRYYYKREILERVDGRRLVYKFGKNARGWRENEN
The settings on record: protein: recombinant; tags: N-terminal GST; dsDNA, one strand shown. The procedure, abridged: as §1

A further assay has as its target SPI1 (Homo sapiens, UniProt P17947 1-270). The settings on record: protein: recombinant; tags: N-terminal GST; dsDNA, one strand shown. The procedure, abridged:
as §1

Another assay has as its target SPIB (Homo sapiens, UniProt Q01892 1-262). The settings on record: protein: recombinant; tags: N-terminal GST; dsDNA, one strand shown. The procedure, abridged: as §1
The next assay deals with T6, ELK3 (Homo sapiens, UniProt P41970 1-407).
T6 sequence: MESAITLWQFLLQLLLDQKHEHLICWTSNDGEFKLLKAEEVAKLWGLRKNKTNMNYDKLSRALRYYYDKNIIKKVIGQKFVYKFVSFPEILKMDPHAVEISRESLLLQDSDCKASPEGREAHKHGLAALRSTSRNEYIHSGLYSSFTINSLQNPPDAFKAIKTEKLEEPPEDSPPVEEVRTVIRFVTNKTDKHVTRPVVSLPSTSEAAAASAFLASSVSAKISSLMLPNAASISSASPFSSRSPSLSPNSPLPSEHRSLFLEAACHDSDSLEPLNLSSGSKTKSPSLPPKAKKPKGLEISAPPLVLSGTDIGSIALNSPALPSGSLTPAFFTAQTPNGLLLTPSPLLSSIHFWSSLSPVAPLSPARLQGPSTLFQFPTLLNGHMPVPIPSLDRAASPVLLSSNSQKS
The following applies: protein: recombinant; tags: N-terminal GST; dsDNA, one strand shown. The procedure, abridged:
as §1

For a further assay, the target named is T7, FEV (Homo sapiens, UniProt Q99581 1-238).
T7 sequence: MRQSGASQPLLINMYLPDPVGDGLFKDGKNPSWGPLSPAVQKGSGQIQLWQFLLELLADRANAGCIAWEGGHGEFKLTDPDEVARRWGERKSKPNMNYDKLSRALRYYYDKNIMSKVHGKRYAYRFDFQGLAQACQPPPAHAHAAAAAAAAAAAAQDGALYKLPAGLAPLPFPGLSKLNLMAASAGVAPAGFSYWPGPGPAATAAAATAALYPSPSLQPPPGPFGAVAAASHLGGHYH
The settings on record: protein: recombinant; tags: N-terminal GST; dsDNA, one strand shown. The procedure, abridged: as §1

Another assay deals with ETV5 (Homo sapiens, UniProt P41161 1-510). The settings on record: protein: recombinant; tags: N-terminal GST; dsDNA, one strand shown. The procedure, abridged: as §1
Sequence of ETV5 (P41161 whole entry): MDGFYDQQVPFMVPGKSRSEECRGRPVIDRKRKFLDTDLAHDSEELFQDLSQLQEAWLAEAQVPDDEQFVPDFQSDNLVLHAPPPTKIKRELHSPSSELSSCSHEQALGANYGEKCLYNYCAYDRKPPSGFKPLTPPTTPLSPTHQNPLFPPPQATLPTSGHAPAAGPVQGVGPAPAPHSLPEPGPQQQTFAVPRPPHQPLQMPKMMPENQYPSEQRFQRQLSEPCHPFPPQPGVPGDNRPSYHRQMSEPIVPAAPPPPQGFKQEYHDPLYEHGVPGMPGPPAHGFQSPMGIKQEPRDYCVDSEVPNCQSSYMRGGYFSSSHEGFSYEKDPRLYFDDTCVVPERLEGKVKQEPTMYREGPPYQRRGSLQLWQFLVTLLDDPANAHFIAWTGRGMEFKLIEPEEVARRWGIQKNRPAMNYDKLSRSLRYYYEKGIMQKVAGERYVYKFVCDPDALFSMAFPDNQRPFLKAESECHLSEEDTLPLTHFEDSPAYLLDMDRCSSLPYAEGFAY
The target of a further assay is HSF1 (Homo sapiens, UniProt Q00613 1-529). The following applies: protein: recombinant; tags: N-terminal GST; chain copies: 3; dsDNA, one strand shown. The procedure, abridged:
as §1

A further assay deals with T8, SPIC (Homo sapiens, UniProt Q8N5J4 1-248).
T8 sequence: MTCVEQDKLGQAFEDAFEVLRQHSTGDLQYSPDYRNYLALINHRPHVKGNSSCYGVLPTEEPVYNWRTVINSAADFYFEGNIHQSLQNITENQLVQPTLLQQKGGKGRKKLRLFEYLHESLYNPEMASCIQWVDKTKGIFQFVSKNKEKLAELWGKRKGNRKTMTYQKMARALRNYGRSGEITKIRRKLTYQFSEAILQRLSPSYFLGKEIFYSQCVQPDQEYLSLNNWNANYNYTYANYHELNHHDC
The settings on record: protein: recombinant; tags: N-terminal GST; dsDNA, one strand shown. The procedure, abridged:
as §1

A further assay addresses ELF4 (Homo sapiens, UniProt Q99607 1-663). The following applies: protein: recombinant; tags: N-terminal GST; dsDNA, one strand shown. The procedure, abridged:
as §1

The next assay concerns the target T9, ELK4 (Homo sapiens, UniProt P28324-2 1-405).
T9 sequence: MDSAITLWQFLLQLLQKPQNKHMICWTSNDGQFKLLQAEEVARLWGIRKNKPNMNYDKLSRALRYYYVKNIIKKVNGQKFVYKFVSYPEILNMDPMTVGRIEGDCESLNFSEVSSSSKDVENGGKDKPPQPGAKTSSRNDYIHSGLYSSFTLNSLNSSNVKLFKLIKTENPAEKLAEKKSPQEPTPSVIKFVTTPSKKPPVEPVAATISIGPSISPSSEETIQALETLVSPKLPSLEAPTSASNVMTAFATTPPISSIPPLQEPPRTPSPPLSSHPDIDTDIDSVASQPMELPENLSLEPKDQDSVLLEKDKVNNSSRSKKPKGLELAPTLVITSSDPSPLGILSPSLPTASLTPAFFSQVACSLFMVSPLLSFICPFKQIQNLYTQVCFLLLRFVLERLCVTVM
The settings on record: protein: recombinant; tags: N-terminal GST; dsDNA, one strand shown. The procedure, abridged:
as §1

The next assay deals with T10, ELF3 (Homo sapiens, UniProt P78545 1-371).
T10 sequence: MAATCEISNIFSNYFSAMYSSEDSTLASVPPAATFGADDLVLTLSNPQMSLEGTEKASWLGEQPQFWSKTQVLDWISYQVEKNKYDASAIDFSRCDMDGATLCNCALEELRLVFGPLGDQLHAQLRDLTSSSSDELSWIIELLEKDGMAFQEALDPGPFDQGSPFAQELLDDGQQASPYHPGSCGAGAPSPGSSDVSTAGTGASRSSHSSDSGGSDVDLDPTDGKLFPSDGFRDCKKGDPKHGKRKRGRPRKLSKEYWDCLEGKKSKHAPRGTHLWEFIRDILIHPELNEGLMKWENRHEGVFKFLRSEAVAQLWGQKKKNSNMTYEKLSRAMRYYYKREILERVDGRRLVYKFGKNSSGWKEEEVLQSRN
The settings on record: protein: recombinant; tags: N-terminal GST; dsDNA, one strand shown. The procedure, abridged:
as §1

In another assay the target is CRX (Homo sapiens, UniProt O43186 1-299). The settings on record: protein: recombinant; tags: N-terminal GST; dsDNA, one strand shown. The procedure, abridged: as §1
Sequence of CRX (O43186 whole entry): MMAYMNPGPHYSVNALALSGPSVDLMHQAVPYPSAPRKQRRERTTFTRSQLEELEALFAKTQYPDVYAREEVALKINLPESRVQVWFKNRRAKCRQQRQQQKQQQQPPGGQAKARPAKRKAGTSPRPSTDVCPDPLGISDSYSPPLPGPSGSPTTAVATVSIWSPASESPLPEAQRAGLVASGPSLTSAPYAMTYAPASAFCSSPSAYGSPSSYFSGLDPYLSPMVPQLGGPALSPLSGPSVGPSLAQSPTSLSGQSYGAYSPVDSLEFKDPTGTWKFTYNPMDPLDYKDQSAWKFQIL
A further assay concerns the target ETV1 (Homo sapiens, UniProt P50549 1-477). The settings on record: protein: recombinant; tags: N-terminal GST; dsDNA, one strand shown. The procedure, abridged:
as §1

Sequence of SPIB (Q01892 whole entry): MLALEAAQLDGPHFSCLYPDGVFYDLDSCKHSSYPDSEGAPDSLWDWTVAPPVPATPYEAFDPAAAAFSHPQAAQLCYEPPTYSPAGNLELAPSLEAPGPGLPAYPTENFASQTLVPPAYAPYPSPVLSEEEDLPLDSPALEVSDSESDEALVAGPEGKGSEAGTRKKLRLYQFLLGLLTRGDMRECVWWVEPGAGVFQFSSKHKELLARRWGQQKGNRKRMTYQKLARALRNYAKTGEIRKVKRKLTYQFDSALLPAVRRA
Sequence of ELF4 (Q99607 whole entry): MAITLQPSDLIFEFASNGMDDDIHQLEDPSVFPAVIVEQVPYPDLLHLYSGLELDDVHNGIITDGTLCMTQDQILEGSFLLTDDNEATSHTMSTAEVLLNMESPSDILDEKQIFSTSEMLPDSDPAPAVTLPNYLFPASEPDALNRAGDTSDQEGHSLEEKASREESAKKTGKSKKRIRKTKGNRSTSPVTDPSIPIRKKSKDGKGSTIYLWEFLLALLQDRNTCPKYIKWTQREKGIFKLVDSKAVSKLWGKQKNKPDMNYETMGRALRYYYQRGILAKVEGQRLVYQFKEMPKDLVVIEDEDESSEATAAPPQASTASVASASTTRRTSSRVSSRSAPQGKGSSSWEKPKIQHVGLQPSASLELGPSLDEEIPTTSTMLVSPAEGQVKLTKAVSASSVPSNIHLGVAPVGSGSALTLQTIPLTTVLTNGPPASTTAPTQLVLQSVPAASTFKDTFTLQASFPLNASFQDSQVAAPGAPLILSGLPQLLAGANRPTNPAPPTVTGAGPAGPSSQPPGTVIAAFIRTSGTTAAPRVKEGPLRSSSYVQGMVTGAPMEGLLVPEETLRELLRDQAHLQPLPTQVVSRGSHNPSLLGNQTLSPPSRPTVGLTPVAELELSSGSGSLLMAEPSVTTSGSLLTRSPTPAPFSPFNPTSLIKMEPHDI
Sequence of ETV1 (P50549 whole entry): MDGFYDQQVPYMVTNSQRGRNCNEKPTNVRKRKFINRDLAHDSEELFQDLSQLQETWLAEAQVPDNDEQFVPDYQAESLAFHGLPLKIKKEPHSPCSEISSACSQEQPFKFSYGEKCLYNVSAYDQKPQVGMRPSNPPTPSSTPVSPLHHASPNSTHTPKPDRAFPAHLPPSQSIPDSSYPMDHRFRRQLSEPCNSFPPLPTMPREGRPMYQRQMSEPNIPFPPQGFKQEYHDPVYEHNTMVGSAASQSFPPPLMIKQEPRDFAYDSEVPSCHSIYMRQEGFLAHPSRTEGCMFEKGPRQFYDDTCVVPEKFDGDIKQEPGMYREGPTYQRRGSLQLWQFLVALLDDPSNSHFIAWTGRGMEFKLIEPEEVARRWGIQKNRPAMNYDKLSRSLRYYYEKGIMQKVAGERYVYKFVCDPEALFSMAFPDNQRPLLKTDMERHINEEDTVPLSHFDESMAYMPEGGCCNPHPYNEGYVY
Sequence of HSF1 (Q00613 whole entry): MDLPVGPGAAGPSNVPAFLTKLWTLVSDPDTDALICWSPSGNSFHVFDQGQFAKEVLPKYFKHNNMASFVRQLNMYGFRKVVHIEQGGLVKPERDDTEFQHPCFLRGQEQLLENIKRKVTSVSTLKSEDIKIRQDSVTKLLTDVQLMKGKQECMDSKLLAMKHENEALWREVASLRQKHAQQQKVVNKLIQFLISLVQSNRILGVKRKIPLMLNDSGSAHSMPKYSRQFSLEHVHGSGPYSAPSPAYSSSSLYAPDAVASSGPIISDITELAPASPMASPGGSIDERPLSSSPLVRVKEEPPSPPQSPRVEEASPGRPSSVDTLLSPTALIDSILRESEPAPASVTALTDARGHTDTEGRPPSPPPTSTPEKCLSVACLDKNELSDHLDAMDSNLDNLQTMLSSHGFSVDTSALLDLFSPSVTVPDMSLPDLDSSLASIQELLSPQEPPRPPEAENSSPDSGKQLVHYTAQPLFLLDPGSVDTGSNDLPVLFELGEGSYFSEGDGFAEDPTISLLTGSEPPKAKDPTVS

Turning to AAGCGC, the binding signal was 1.2 fold enrichment (6-mer frequency, TF over GST control) with FLI1; 1.11 fold enrichment (6-mer frequency, TF over GST control) with ELK1; 1.12 fold enrichment (6-mer frequency, TF over GST control) with GABPA; 1.13 fold enrichment (6-mer frequency, TF over GST control) with ERG; 1.15 fold enrichment (6-mer frequency, TF over GST control) with ELF1; 1.19 fold enrichment (6-mer frequency, TF over GST control) with EHF. Besides, the binding signal is 1.07 fold enrichment (6-mer frequency, TF over GST control) in the assay with SPI1; 1.23 fold enrichment (6-mer frequency, TF over GST control) in the assay with SPIB; 1.19 fold enrichment (6-mer frequency, TF over GST control) in the assay with ELK3; 1.14 fold enrichment (6-mer frequency, TF over GST control) with FEV; 1.09 fold enrichment (6-mer frequency, TF over GST control) with ETV5; 1.08 fold enrichment (6-mer frequency, TF over GST control) with HSF1. Besides, the binding signal is 1.14 fold enrichment (6-mer frequency, TF over GST control) with SPIC; 1.12 fold enrichment (6-mer frequency, TF over GST control) with ELF4; 1.2 fold enrichment (6-mer frequency, TF over GST control) with ELK4; 1.16 fold enrichment (6-mer frequency, TF over GST control) with ELF3; 1.27 fold enrichment (6-mer frequency, TF over GST control) in the assay with CRX; 1.09 fold enrichment (6-mer frequency, TF over GST control) with ETV1.

(Values after publication PMC7862700, “An all-to-all approach to the identification of sequence-specific readers for epigenetic DNA modifications on cytosine”.)
